From PubChem BioAssay AID624504 (Sanford-Burnham Center for Chemical Genomics, 2012)
In all, about 5,000 compounds went through this assay and about 3,900 (78%) were called active. The set was probably picked from earlier hits. These entries were drawn from the full list. A number with no mark means an inactive call. Cut-off read from the data, not from the text of the source: active = inhibition above about 22%; inactive = the rest.

Assay: fluorescence retest of MPTP screen hits in isolated mitochondria, single concentration (AID 624504);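 note: 0% = DMSO vehicle and 100% = positive control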
Conditions: membrane potential, Rhodamine 123 fluorescence, at 10 µM, active compounds read high

Compound | inhibition
CCCC[C@@H]1CN=C(N)N1CCc1cc(C(F)(F)F)cc(C(F)(F)F)c1 | -7.58%
CCN1CCC(O)(/C=C/c2ccc(C)cc2)C(C(=O)/C=C/c2ccc(C)cc2)C1 (stereo not drawn) | -14.1%
COc1ccc2sc(N(CCCN(C)C)C(=O)c3ccc(S(=O)(=O)N(C)C4CCCCC4)cc3)nc2c1 | -15.4%
CC(NC(=S)Nc1ccc(OC(F)F)cc1)c1ccc(F)cc1 (stereo not drawn) | 93.7% (active)
CC(C)S(=O)(=O)c1csc(NC(=O)Nc2ccc(Cl)cc2)c1Cl | 90.1% (active)
Cc1cccc(-c2nc3ccc(C(=O)NCCN4CCN(C)CC4)cc3nc2-c2cccc(C)c2)c1 | -16.4%
O=C1c2ccccc2C2=Nc3ccccc3SC(c3ccccc3F)C12 (stereo not drawn) | 59% (active)
COc1cc2c3c(c1)/C(=C1/SC(=S)NC1=O)C(=O)N3C(C)(C)C=C2C | 49.1% (active)
O=[N+]([O-])c1cc(Br)c(O)c(/C=N/Nc2nc3ccccc3s2)c1 | 65.6% (active)
CCOC(=O)N1CCN(C(=O)c2ccc3c(c2)N(Cc2ccc(C)cc2)CCS3)CC1 | 63.9% (active)
O=C(Nc1ccccc1)Nc1nnc(COc2ccccc2F)s1 | 60.4% (active)
COc1ccc(CCNc2cc(N3CCN(C(=O)c4ccccc4OC)CC3)ccc2[N+](=O)[O-])cc1OC | 47.7% (active)
COc1ccc(-c2nc3cc(C)ccn3c2NC2CCCCC2)cc1SC1CCCCC1 | 77.5% (active)
O=C(Nc1nnc(S(=O)(=O)N2CCCCCC2)s1)c1cccc(Br)c1 | 99.7% (active)
O=C(Nc1nc(-c2ccc3c(c2)OCO3)cs1)c1ccncc1 | 42.8% (active)
CCc1ccc(Nc2n[n+](-c3ccccc3)c(-c3cccc(Cl)c3Cl)s2)cc1 | 86.2% (active)
CN(Cc1cccnc1)C(=O)c1cc(COc2ccc3ncccc3c2)on1 | 73% (active)
CCSc1nsc(NC(=O)Nc2cccc(C(C)=O)c2)n1 | 83.6% (active)
C=C1c2c(Cl)ccc(O)c2C(O)=C2C(=O)[C@]3(O)C(O)=C(C(N)=O)C(=O)[C@@H](N(C)C)[C@@H]3[C@@H](O)C12 (stereo partly drawn) | -13.7%
COc1ccccc1Oc1ccc(S(=O)(=O)Nc2cccnc2)cc1 | 70.1% (active)
FC(F)(F)COc1nc(N2CCCCC2)nc(N2CCNCC2)n1 | -11.8%
Cn1nccc1NC(=O)Nc1ccc(OC(F)(F)F)cc1 | 73.2% (active)

Compound | inhibition
C=CCC1(CC=C)CCCN1C(=O)c1cc(COc2ccc(-n3cncn3)cc2)on1 | 103% (active)
Cc1nc(N2CCOCC2)c2c(C)c(C(=O)Nc3ccc(C(F)(F)F)cc3)sc2n1 | 81.9% (active)
CCCCCc1c(Cc2ccccc2)ncn1CCc1ccccc1OC | 106% (active)
COc1cc(NC(=O)Nc2ccc(C)cc2)cc([N+](=O)[O-])c1 | 95.5% (active)
COC(=O)c1sccc1NC(=O)CSc1ccccc1NS(=O)(=O)c1cc(Cl)ccc1Cl | 90.9% (active)
COc1ccc(NS(=O)(=O)c2ccc(Oc3c(C#N)cccc3C#N)cc2)cc1 | 75.8% (active)
Cc1cc(C)c(NC(=O)C[N+](C)(C)CC(O)COc2cccc3ccccc23)c(C)c1 (stereo not drawn) | -17%
CCCc1ccc(-c2c(C)sc(NC(=O)c3ccnn3C)c2C#N)cc1 | 90.5% (active)
Cc1cc(NC(=O)Nc2ccc(Cl)cc2)n(-c2ccccc2)n1 | 76.2% (active)
CCc1ccc(NC(=O)Nc2ccncc2)cc1 | 71.8% (active)
O=C(Nc1nc2ccc([N+](=O)[O-])cc2s1)c1ccc(S(=O)(=O)N2CCCc3ccccc32)cc1 | 74.7% (active)
CCCCCCCCCCCCN1C(=O)CSC1c1cccnc1 (stereo not drawn) | 19.9%
O=C(NNC(=O)c1csc(-c2cccnc2)n1)Nc1ccc(Cl)cc1 | 68.5% (active)
S=C(Nc1ccccc1)Nc1ccc2ccccc2c1 | 89.2% (active)
O=c1c2ccccc2nc2n1C(CSCc1cccc(C(F)(F)F)c1)CS2 (stereo not drawn) | 80.9% (active)
CC(C)c1ccc(NC(=S)NC2CC3C=CC2C3)cc1 (stereo not drawn) | 91% (active)
COc1ccccc1CNc1nc(Nc2ccccc2Cl)c2sccc2n1 | 67% (active)
Cc1cc(C=O)c(C)n1-c1ccc(NC2CCCCC2)c([N+](=O)[O-])c1 | 41.9% (active)
NC[C@H](Cc1ccccc1)NCCc1cc(C(F)(F)F)cc(C(F)(F)F)c1 | -12%
Cc1ccc2c(c1)C1CN(C)CCC1N2S(=O)(=O)c1ccc(Oc2ccc([N+](=O)[O-])cc2)cc1 (stereo not drawn) | -16.2%
COCCn1c(CN2CCC(Cc3ccccc3)CC2)nc2c1c(=O)n(C)c(=O)n2C | 10.1%
Cc1nnc(NC(=O)Nc2ccc(Cl)c(Cl)c2)s1 | 94% (active)

Compound | inhibition
Fc1ccc(N2N=C(c3cccs3)CC2c2ccco2)c(F)c1 (stereo not drawn) | -15.1%
Cc1c(NC(=S)NCc2ccc(F)cc2)cccc1[N+](=O)[O-] | 78.8% (active)
COc1cc(C(=O)Nc2oc(-c3ccccc3)c(-c3ccccc3)c2C#N)cc(OC)c1OC | 63% (active)
O=c1c(-c2ccc3c(c2)OCCO3)c(C(F)(F)F)oc2cc(O)cc(O)c12 | 80.7% (active)
O=C(Nc1ccc2ccccc2c1)Nc1ccc2snnc2c1 | 47.9% (active)
N#C[C@]1(S(=O)(=O)c2ccccc2)C[C@@H]2ON=C(c3cccc(Br)c3)[C@@H]2C1 | 90.7% (active)
O=C(/C(=C/c1cccc(Cl)c1)c1nc2ccccc2[nH]1)c1ccccc1 | 77.4% (active)
Cc1cc(C)c(SCCc2ccncc2)c(C)c1 | 95.5% (active)
Cc1nn(Cc2ccccc2)c2c1C(c1ccccc1)C(C#N)=C(N)O2 (stereo not drawn) | -0.3%
c1ccc2c(CSCc3nc4ccccc4[nH]3)cccc2c1 | 55.6% (active)
N#Cc1ccc(C(=O)Nc2nc(-c3cccs3)c(C(=O)C(F)(F)F)s2)cc1 | 109% (active)
S=C(NCc1ccc(Cl)cc1)NC1CCCCC1 | 92.6% (active)
O=C(Nc1nnc(SCc2ccccc2Cl)s1)c1cccc([N+](=O)[O-])c1 | 79.5% (active)
Cc1ccccc1C(=O)NC(=S)Nc1ccc(N2CCN(C(=O)c3ccccc3)CC2)cc1 | 81.8% (active)
Cc1ccc(Sc2ccc(NC(=O)c3ccc(F)cc3)cc2C#N)cc1 | 99.4% (active)
C/C(=N\NC(=O)c1ccc(C)cc1)C1C(=O)c2ccccc2C1=O | 58% (active)
O=C(Nc1ccc(C2CC2(Cl)Cl)cc1)c1cccc([N+](=O)[O-])c1 (stereo not drawn) | 78.1% (active)
COc1ccc2c(c1)c(=Cc1ccc(N(C)C)cc1)c1cc(-c3ccccc3)[n+](C)n12 | 79.7% (active)
COc1ccc(S(=O)(=O)NCCCCOc2ccc(Cl)cc2)cc1 | 88.4% (active)
C[C@@H](CN1CCC[C@H]1CN1C(N)=NC[C@@H]1Cc1ccccc1)N1C[C@@H](Cc2ccccc2)N(CCCC2CCCC2)C1=N | 7.61%
COc1ccc(S(=O)(=O)Nc2ccc3oc(C)c(C(C)=O)c3c2)cc1 | 63.9% (active)
COc1cccc(CNc2nc(NCc3ccccc3OC)nc3ccsc23)c1 | 121% (active)

Compound | inhibition
O=C(Nc1ccc(Cl)cc1)Nc1ccc(Oc2cccnc2)nc1 | 94.2% (active)
Cc1ccc(-c2nc(COC(=O)c3c(C)noc3C)cs2)cc1 | 23.4% (active)
O=C(Nc1nnc(SCc2c(Cl)cccc2Cl)s1)c1cccc([N+](=O)[O-])c1 | 82.1% (active)
Cc1cc(C(=O)CSc2nc(N)cc(=O)[nH]2)c(C)n1-c1cccc(F)c1 | 59% (active)
CCCOc1ccc(Cc2c(Cl)nc(SC)nc2NC)cc1 | 93.6% (active)
O=C(Nc1nnc(SCc2ccc(Cl)cc2Cl)s1)C1COc2ccccc2O1 (stereo not drawn) | 72.7% (active)
Cc1ccc(NC(=S)NC(NC(=O)Cc2cccc3ccccc23)C(Cl)(Cl)Cl)cc1 (stereo not drawn) | 70.9% (active)
N#C/C(=C(/O)Cc1cccc2ccccc12)c1nc2ccccc2s1 | 69.1% (active)
CCNS(=O)(=O)c1ccc(NC(=O)Nc2cccc(C(F)(F)F)c2)cc1 | 73.9% (active)
N=c1n(Cc2ccc(Cl)cc2)c2ccccc2n1CC(O)c1ccco1 (stereo not drawn) | 4.39%
CC(C)(C)c1ccc(SCCc2ccncc2)cc1 | 98.5% (active)
Cc1cccc(NC(=S)Nc2ccc(Cl)c(Cl)c2)c1 | 90.8% (active)
c1ccc2c(c1)C(=NC1CCCCC1)NC2=NC1CCCCC1 | 92.1% (active)
COC(=O)c1ccc(NC(=O)c2ccccc2NS(=O)(=O)c2ccccc2)cc1 | 93.2% (active)
Cc1cc(C)cc(NS(=O)(=O)c2ccc(Oc3ncc(C(F)(F)F)cc3Cl)cc2)c1 | 93.4% (active)
Cc1cc2ncn(CCCCOc3ccccc3)c2cc1C | 36.7% (active)
O=C(c1ccncc1)N1CCN(S(=O)(=O)c2cc(C(F)(F)F)cc(C(F)(F)F)c2)CC1 | 99.7% (active)
O=C(NC(Nc1nc2ccc([N+](=O)[O-])cc2s1)(C(F)(F)F)C(F)(F)F)c1ccccc1 | 81.4% (active)
CN(c1ccccc1)S(=O)(=O)c1cccc(NC(=O)Cc2ccc(Cl)cc2)c1 | 81.2% (active)
CCCCCOC(=O)NCCOC(=O)Nc1ccc(C(=O)OCC)cc1 | 72.7% (active)
CCCCOC(=O)CNc1nnc(SCC(=O)OCC)[nH]c1=O | -7.97%
COc1cc(CNCc2ccc(OC)c3ccccc23)cc(OC)c1OC | 75.8% (active)

Compound | inhibition
CC(=O)c1c(C)[nH]c(C(=O)COC(=O)c2cccc(S(=O)(=O)N(C)c3ccccc3)c2)c1C | 90.1% (active)
COc1ccc(CC(=O)Nc2nc(-c3ccc(F)c(F)c3)cs2)cc1OC | 94.5% (active)
N/C(=N\OC(=O)Nc1ccc(Cl)c(Cl)c1)c1ncc(C(F)(F)F)cc1Cl | 118% (active)
O=C(Nc1ccc(Cl)cc1)Nc1nnc(/C=C/c2ccccc2)s1 | 67% (active)
COc1ccc(-n2c(C)cc(C(=O)CSc3nnc(-c4cccs4)o3)c2C)cc1 | 83% (active)
O=C(NCCc1ccc2c(c1)OCCO2)c1cc2ccccc2o1 | 51.1% (active)
COc1cccc(CNS(=O)(=O)c2ccc3c(c2)CC(C)N3C(=O)C2CCC2)c1 (stereo not drawn) | 91.1% (active)
O=C1CCCN1CCCNC(=S)Nc1ccc(F)c(Cl)c1 | 90.3% (active)
CSCCC(NC(=O)c1cc([N+](=O)[O-])cc([N+](=O)[O-])c1)c1nc2ccccc2[nH]1 (stereo not drawn) | 81.7% (active)
FC(F)Oc1ccc(NC(=S)NCc2ccco2)cc1Cl | 97.6% (active)
Cc1cccc(OCCNC(=O)CSc2ccc(C(F)(F)F)cc2[N+](=O)[O-])c1 | 81.3% (active)
O=C(Nc1nc2ccc([N+](=O)[O-])cc2s1)c1ccncc1 | 20.6% (active)
COc1ccc(CNc2ncnc3ccccc23)cc1 | 71.8% (active)
O=C(Nc1cccc(-c2cccc(Cl)c2)c1)C1CCN(C2CCC2)CC1 | -9.69%
CC(=O)c1c(C)[nH]c(C(=O)OCC(=O)Nc2sc3c(c2C#N)CCCC3)c1C | 82.4% (active)
CCn1c(CNC(=O)c2cc(OC)c(OC)c(OC)c2)cc2cc(C)ccc21 | 72.8% (active)
S=C(Nc1cccc(Cl)c1)Nc1ccc2cn[nH]c2c1 | 92.7% (active)
O=C(Cc1c(F)cccc1Cl)Nc1ncc([N+](=O)[O-])s1 | 98.1% (active)
FC(F)(F)c1cccc(NC(=S)Nc2cccc(Cl)c2)c1 | 96.6% (active)
Cc1cc(C(=O)CSc2nc(N)cc(=O)[nH]2)c(C)n1Cc1ccco1 | 46.4% (active)
